High-throughput results: PubChem, National Center for Advancing Translational Sciences (NCATS)
This is a sample that favours compounds with a hit; in the whole collection about 5.5% have one here.
Coupling enz = coupling enzyme interference in Giardia aldolase counter-screen; coupling enzyme system counterscreen, AmpLite Red fluorescence; activity change, negative = inhibition, % at 58.2 µM, hits read low; hit rate 0.67% among 290,000; in the data active = activity change below about -30%
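Final compound at 57.5 uM, incubated 10 min at RT with coupling enzyme reagent (glyceraldehyde-3-phosphate), then 20 min with substrate and AmpLite Red detection. Fluorescence read at 525/598 nm; tests interference with the coupling assay, not aldolase inhibition.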
Sfp PPTase inh = Sfp phosphopantetheinyl transferase inhibition; Q9F4F7; Biochemical Sfp PPTase activity, qHTS; Potency, µM, for the others: largest response in the series, negative = inhibition, usual class: inhibitors; hit rate 3.5% among 310,000; AID 1490;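 note: the enzyme is Sfp with the accession as filed and its product quenches rhodamine fluorescence; potency is the fitted concentration of half-maximal effect; 0% = enzyme reaction without inhibitor and -100% = no enzyme wells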
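Reaction rates are the 30-min fluorescence difference (ex 525, em 598 nm) in wells containing 15 nM Sfp, 5 uM rhodamine-CoA and 12.5 uM BHQ-2-YbbR at pH 7.6 with 10 mM MgCl2.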
Giardia killer = kills Giardia lamblia; Giardia lamblia trophozoite viability; hit rate 0.15% among 340,000; AID 540267; activity change, % at 7.66 µM, hits read low; in the data active = activity change below about -80%; inconclusive = between about -30% and that limit;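 note: parasites exposed to compound for two days anaerobically before the ATP read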
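Compounds were tested on trophozoites seeded at 100 cells/well and held 48 hrs at 37 deg C anaerobically. An ATP-based luminescent kit measured the remaining live cells.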
ELG1 DNA repair = blocks ELG1-dependent DNA repair in HEK293T cells; HEK293T ELG1-luciferase reporter, luminescence, 16 h; DNA damage induced by 5-fluorouridine; Potency, µM (series often up to 46.1 µM), for inactives: top-dose activity change, negative = inhibition, hits mostly inhibitors; hit rate 2.3% among 330,000; note: potency is the fitted concentration of half-maximal effect; nearly all actives have a fitted effect of over 55% in size
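Quantitative HTS, concentration-response format. 2,000 cells/well co-treated with 5-fluorouridine and compound, 16 hr in 5% CO2 at 37 °C; ONE-Glo luminescence read after 30 min.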
The depositor's hits bear a star; ? = inconclusive; / = no result shown. Unless noted, calls come from the whole dose curve; as a rule, active = well fitted curve in the direction sought with a large enough effect; inconclusive = small, poorly fitted or top-dose-only effect, or another doubt; inactive = no such curve, though single readings can be large; an effect the other way counts as inactive or inconclusive. Unless noted, % is set by controls: 0 for no effect and ±100 for the full control effect.

SMILES	Coupling enz	Sfp PPTase inh	Giardia killer	ELG1 DNA repair
Cc1ccc(-n2ncc3c(NNC(=O)c4ccco4)ncnc32)c(C)c1	0	18%	14	0%
CCOc1ccc(Nc2nc(NCC3CCCO3)c3ccccc3n2)cc1 (stereo not given)	0	35µM*	31	7.3µM*
Cc1occc1C(=O)Nc1cnn(CCCC(=O)O)c1	/	3%	-1	24%
C/C(CC1CC(C)OC1=O)=N\NC(N)=S (stereo not given)	0	25µM*	?	6%
CCOC(=O)CSc1nc2ccccc2c(=O)n1CCN1CCOCC1	1	15%	-10	?
COc1ccc(OCc2n(CC(=O)OC3CC(C)CCC3C(C)C)c3ccccc3[n+]2C)cc1 (stereo not given)	0	35µM*	-1	?
COc1ccc(Nc2cc(C(=O)N3CCc4ccccc4C3)c3ccccc3n2)c(OC)c1	-1	3%	-22	21µM*
NC(=S)Nc1cccc2cn[nH]c12	-12	56µM*	9	7%
CCNc1ncc2nc(-c3cn(C)c4ccccc34)c(=O)n(C[C@H]3CCCO3)c2n1	2	14%	/	/
Cc1ccc2c(c1)c(CC(NC(=O)c1ccccc1Oc1ccccc1)C(=O)O)cn2C(=O)OCc1ccccc1 (stereo not given)	9	-18%	/	/
NC(=O)CCCSc1nc2ccccc2[nH]1	-2	11%	-11	4%
CCSc1nnc(SCC(=O)c2c(N)n(C)c(=O)n(C)c2=O)s1	/	/	-3	-17%
O=C(NCc1ccco1)c1ccc2nc3sc4c(c3c(=O)n2c1)CCCC4	-2	10µM*	/	-3%
CC(C)c1ccc(S(=O)(=O)N2CCC(C(=O)N3CCN(c4cccc(Cl)c4)CC3)CC2)cc1	/	/	7	/
O=C(O)c1ccc(/C=N/NC(=S)NCCN2CCOCC2)cc1	2	50µM*	0	-9%
NC(=O)c1cc2ccc(O)cc2oc1=Nc1ccccc1	10	?	-6	2.3µM*
COc1ccc(OC)c(Nc2nc(-c3cccs3)cs2)c1	0	-11%	0	27%
COc1ccc(Cc2nc3ccc(C(=O)NCC(C)(C)OC)cc3o2)cc1	2	14%	-2	?
CN1Cc2c(N3CCOCC3)nc3sc(C#N)c(N)c3c2CC1(C)C	-3	-8%	9	?
CCOC(=O)N1CCC(NC(=O)CSCc2nc(-c3ccc(OCC)cc3)oc2C)CC1	/	1%	?	13µM*
Cc1ccc(-n2cccn2)c(CN2CCCC(C(=O)c3sccc3C)C2)c1 (stereo not given)	4	12%	-9	16µM*
COc1cc(C(=O)O/N=C2\C=CC(=O)C(C)=C2)cc(OC)c1OC	-82*	-4%	1	-14%
Cc1ccc(S(=O)(=O)Nc2ccc(O)c3ncccc23)cc1	-3	4%	6	3.3µM*
CCCNC(=O)OC[C@@H]1O[C@H](CCON=C(C)C)C=C[C@@H]1Oc1ccc(OC)cc1	0	21%	/	/
Cc1ccc(NC(=O)N2CCN(C(=O)c3ccco3)CC2)cc1Cl	-4	4%	21	0%
SMILES	Coupling enz	Sfp PPTase inh	Giardia killer	ELG1 DNA repair
COc1cccc(C(=O)/C=C/Nc2ccc(S(=O)(=O)Nc3ccc(C(C)=O)cc3)cc2)c1	0	48%	-4	0%
O=C(CN1CCOCC1)Nc1nc(-c2ccc3c(c2)CCN3S(=O)(=O)c2ccccc2)cs1	-5	-12%	14	?
CCCCC(=O)Nc1ccc(C(=O)NNC(=S)NC(=O)c2ccccc2[N+](=O)[O-])cc1	-2	35µM*	-29	10%
COc1ccc(OC)c(CCNC(=O)Cn2nc(C)c3c(C)n(-c4ccccc4)nc3c2=O)c1	5	-2%	-1	7.3µM*
C=CSc1sc(Cl)c(N(CC)CC)c1[N+](=O)[O-]	-3	13µM*	-10	4%
Cn1c(=O)n(CCc2ccccc2)c(=O)c2c1nc1n2CCN1Cc1ccco1	-3	11%	8	21µM*
COc1ccc(Cl)cc1NC(=O)COC(=O)CCNS(=O)(=O)c1cccs1	/	/	-11	25%
O=[N+]([O-])c1cccc(NC(=S)NCc2ccncc2)c1	0	13µM*	-15	-4%
Cc1onc(-c2ccccc2Cl)c1C(=O)c1ccccc1	1	6%	-18	?
c1ccc(-c2cnnc(-c3ccccn3)n2)cc1	/	/	8	/
O=C(Cc1sc(Nc2ccccc2)nc1-c1ccccc1)NCc1ccccn1	1	14µM*	10	?
Cc1cc(N(C)C)nc(Nc2ccccc2)n1	/	/	-11	15µM*
